Only some compounds are listed: those with a hit (about 4.7% of all), similar ones and a draw of the others.
D1 antag = Antagonist of Human D 1 Dopamine Receptor: qHTS | 360,000 tested, 3.2% active | activity change, negative = inhibition, % at 10 µM | HEK293 TREx D1 cells, calcium flux, dopamine EC80; active compounds read low; in the data active means activity change below about -30%; further: on the % scale 0 is the no-effect control and ±100 the full control effect
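Cells carrying a force-coupled, tetracycline-inducible human D1 receptor report calcium flux. Each well gets a 10 s baseline, compound with 180 s monitoring, then an EC80 dopamine stimulus with a second 180 s kinetic read.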
D1 PAM = Potentiators of Human D1 Dopamine Receptor: qHTS; 360,000 tested, 0.036% active; D(1A) dopamine receptor (Homo sapiens), P21728; potentiation, % at 10 µM; AID 504651, 2011; HEK293 TREx D1 cells, calcium flux, dopamine EC20 potentiation; in the data active means potentiation above about 30%; further: 0% is about no effect
TRHR enhancer = qHTS for Small Molecule Agonists and Allosteric Enhancers of Human TRH Receptor: Primary Screen for Enhancers. TRHR cells, fluo-8 calcium fluorescence, EC20 TRH enhancement. 360,000 tested, 0.66% active. Thyrotropin-releasing hormone receptor (Homo sapiens), P34981. enhancement, % at 2 µM; in the data active means enhancement above about 30%; further: 0% is about no effect
Target sequence (P34981 whole entry, looked up): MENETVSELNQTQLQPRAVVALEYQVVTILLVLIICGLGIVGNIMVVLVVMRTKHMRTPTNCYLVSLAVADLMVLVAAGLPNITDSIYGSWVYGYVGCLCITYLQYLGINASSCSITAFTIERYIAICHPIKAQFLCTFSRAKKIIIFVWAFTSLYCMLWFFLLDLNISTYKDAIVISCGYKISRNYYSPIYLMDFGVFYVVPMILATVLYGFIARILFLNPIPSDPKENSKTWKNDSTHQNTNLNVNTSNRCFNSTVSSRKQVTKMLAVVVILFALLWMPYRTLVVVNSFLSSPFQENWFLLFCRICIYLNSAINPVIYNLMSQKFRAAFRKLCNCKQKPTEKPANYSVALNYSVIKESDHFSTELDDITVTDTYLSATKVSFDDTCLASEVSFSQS
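Enhancer read-out: after compound pinning and an initial kinetic agonist-mode read, an EC20 of TRH (10 nM final) was injected and fluo-8 calcium signal (Ex 480/Em 530) followed at 1 s/cycle for 100 cycles in TRHR-expressing cells.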
TRHR ag = qHTS for Small Molecule Agonists and Allosteric Enhancers of Human TRH Receptor: Primary Screen for Agonists | Thyrotropin-releasing hormone receptor (Homo sapiens), P34981 | AID 493084, 2011 | TRHR cells, calcium flux fluo-8, FDSS agonist mode | 360,000 tested, 0.18% active | activation, % at 2 µM; further: 0% is about no effect
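Read-out: compound-evoked intracellular calcium rise in TRHR cells, fluo-8 dye, kinetic FDSS fluorescence at 1 s/cycle following a 10-cycle baseline. Cells cultured overnight before dye loading (30 min–1.5 h, RT).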
D1 agonist = Allosteric Agonists of the Human D1 Dopamine Receptor: qHTS. D(1A) dopamine receptor (Homo sapiens), P21728. HEK293 T-REx D1 cells, calcium flux, agonist mode. activation, % at 2 µM. 360,000 tested, 1% active. AID 504660, 2011; further: 0% is about no effect
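Agonism was scored from calcium flux recorded over 180 s (1 read/s) after pintool compound addition, following a 10-cycle baseline. Cells were inducible force-coupled HEK293 TREx D1, plated overnight at 30 C and loaded with no-wash calcium dye.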
An asterisk follows results filed as active; ! = a repeat was not active. Unless noted, no stated cut-off is given here; in the data, active means activation above about 30%; inactive means the rest.

What do the screens show for `Cc1ccc(-c2nnn3c2nc(NCCc2ccccc2)c2ccccc23)cc1`?
D1 antag: 4; D1 PAM: -2; TRHR enhancer: 3; TRHR ag: 0; D1 agonist: 1

How did O=C(NCc1ccco1)C1CC(c2cc(C(F)(F)F)cc(C(F)(F)F)c2)=NO1 (stereo not drawn) do in these assays?
D1 antag: 18; D1 PAM: 1; TRHR enhancer: -4; TRHR ag: 0; D1 agonist: 8

Results for NNc1nc(-c2ccccc2)cc(-c2ccccc2)n1 ?
D1 antag: 1; D1 PAM: -4; TRHR enhancer: -3; TRHR ag: 0; D1 agonist: 5

How did CC(Cc1cccs1)NC(=S)Nc1ccc(F)cc1 (stereo not drawn) do in these assays?
D1 antag: -44*; D1 PAM: -5; TRHR enhancer: -2; TRHR ag: 2; D1 agonist: 19

How did Oc1ccc(Cl)cc1CNCc1ccc(F)cc1 do in these assays?
D1 antag: -16; D1 PAM: -8; TRHR enhancer: 2; TRHR ag: 6; D1 agonist: 60*

Results for CCOC(=O)C1=C(O)/C(=C/c2ccc(OCC(=O)O)c(OCC)c2)SC1=Nc1ccccc1 ?
D1 antag: 2; D1 PAM: -1; TRHR enhancer: -4; TRHR ag: 1; D1 agonist: 3

How did c1ccc(-c2ccccc2OCCCN2CCCCCC2)cc1 do in these assays?
D1 antag: -43*; D1 PAM: -10; TRHR enhancer: -1; TRHR ag: 1; D1 agonist: 24

What do the screens show for `N#Cc1c(NC(=S)NC(=O)Cc2cccs2)sc2c1CCCCC2`?
D1 antag: 0; D1 PAM: -1; TRHR enhancer: -2; TRHR ag: 0; D1 agonist: 1

Results for Cc1ccc(CNC(=O)CS(=O)Cc2nc(-c3ccccc3Cl)oc2C)cc1 (stereo not drawn) ?
D1 antag: -42*; D1 PAM: 1; TRHR enhancer: -5; TRHR ag: 0; D1 agonist: 4

How did CC(=O)Oc1ccc(C(=O)Cc2ccc3ccccc3n2)c(O)c1C do in these assays?
D1 antag: 0; D1 PAM: -2; TRHR enhancer: 3; TRHR ag: 10; D1 agonist: 32*

What do the screens show for `O=[N+]([O-])c1ccc(CN2CCN(c3ccc([N+](=O)[O-])cc3)CC2)cc1`?
D1 antag: -3; D1 PAM: -3; TRHR enhancer: -5; TRHR ag: 0; D1 agonist: 7

Results for COc1cc(/C=C2/SC(=S)N(CC(=O)NC(C)(C)C)C2=O)cc(OC)c1OC ?
D1 antag: -4; D1 PAM: -5; TRHR enhancer: 28; TRHR ag: 2; D1 agonist: 5

What do the screens show for `COc1ccc(CCNC(=S)Nc2cccc(C)c2)cc1`?
D1 antag: 1; D1 PAM: -6; TRHR enhancer: -6; TRHR ag: -1; D1 agonist: -1

How did COC(=O)C(C)Sc1ncnc2c1c(-c1ccccc1)cn2-c1ccc(F)cc1 (stereo not drawn) do in these assays?
D1 antag: -4; D1 PAM: 2; TRHR enhancer: -3; TRHR ag: 1; D1 agonist: 3

Results for COc1cccc(-c2ccc3ncnc(NCc4cccc(F)c4)c3c2)c1 ?
D1 antag: -3; D1 PAM: 2; TRHR enhancer: -7; TRHR ag: 1; D1 agonist: 5

How did CCOC(=O)c1cc2c(N)c(C(=O)c3ccc(Br)cc3)sc2[nH]c1=O do in these assays?
D1 antag: 3; D1 PAM: -9; TRHR enhancer: 35*; TRHR ag: 0; D1 agonist: 2

What do the screens show for `Cc1ccc(NC(=O)CN(C)C(=O)c2ccc(C(F)(F)F)cc2)cc1`?
D1 antag: -32*; D1 PAM: -1; TRHR enhancer: 3; TRHR ag: 0; D1 agonist: -1

What do the screens show for `CCOC(=O)CCCCC(=O)c1[nH]c(=O)[nH]c1CSc1nnc2c3cc(Br)ccc3n(C)c2n1`?
D1 antag: -33*; D1 PAM: -1; TRHR enhancer: 1; TRHR ag: -1; D1 agonist: 3

What do the screens show for `Cc1cccc(Cn2c(=O)n(Cc3ccco3)c(=O)c3ccccc32)c1`?
D1 antag: -15; D1 PAM: 1; TRHR enhancer: -6; TRHR ag: 0; D1 agonist: 2

How did NS(=O)(=O)c1ccc(NC(=O)/C=C/c2ccc3c(c2)OCO3)cc1 do in these assays?
D1 antag: -48*; D1 PAM: 8; TRHR enhancer: -1; TRHR ag: 0; D1 agonist: 4

How did CC(C)C(=O)NC(=S)Nc1ccc(S(=O)(=O)N(C)Cc2ccccc2)cc1 do in these assays?
D1 antag: -35*; D1 PAM: -11; TRHR enhancer: 6; TRHR ag: -1; D1 agonist: 2

How did CN(C)c1nc(OCCOC(=O)c2ccccc2)nc(N(C)C)n1 do in these assays?
D1 antag: 0; D1 PAM: -1; TRHR enhancer: -1; TRHR ag: 2; D1 agonist: 31*

How did COc1cc(/C=C2\CC(C(C)(C)C)C/C(=C\c3cc(OC)c(OC)c(OC)c3)C2=O)cc(OC)c1OC (stereo not drawn) do in these assays?
D1 antag: 1; D1 PAM: -3; TRHR enhancer: 29; TRHR ag: -1; D1 agonist: 32*

How did CCN(C(=O)COC(=O)/C=C/c1c(C)nn(-c2ccccc2)c1C)C1CCS(=O)(=O)C1 (stereo not drawn) do in these assays?
D1 antag: 25; D1 PAM: 3; TRHR enhancer: 0; TRHR ag: 0; D1 agonist: 5

What do the screens show for `CC(C)c1ccc(NC(=O)N2CCN(c3ccc(Cl)c(Cl)c3)CC2)cc1`?
D1 antag: -15; D1 PAM: -2; TRHR enhancer: -3; TRHR ag: 0; D1 agonist: 15

Results for Cc1ccc(S(=O)(=O)N2CCC(C(=O)OCC(=O)N(C)C3CCCCC3)CC2)cc1C ?
D1 antag: -38*; D1 PAM: -10; TRHR enhancer: -2; TRHR ag: 1; D1 agonist: 3

How did CCS(=O)(=O)N1CCC(C(=O)NCc2ccccc2OC)CC1 do in these assays?
D1 antag: -43*; D1 PAM: -2; TRHR enhancer: -1; TRHR ag: 1; D1 agonist: -1

How did CN1N=C(/C=C/c2ccccc2)CCC1=O do in these assays?
D1 antag: 2; D1 PAM: 3; TRHR enhancer: -1; TRHR ag: 1; D1 agonist: 2

How did COc1ccc(NS(=O)(=O)c2ccc3c(c2)CCN3C(=O)C2CC2)cc1OC do in these assays?
D1 antag: -33*; D1 PAM: -3; TRHR enhancer: -5; TRHR ag: 0; D1 agonist: 17

Screening results from PubChem BioAssay.
